The source of these data is PubChem BioAssay (EPA / NIEHS).

Some compounds were tested as several samples or in several runs, with calls that do not always agree. The source made the active and inactive calls. How the source made its calls: active means hit-call score of the fitted dose curve at least 0.9, where 1 is the maximum; inactive means score below 0.9.

Read-out in the experiment: Matrix Metallopeptidase 9 (MMP9), MMP9 (gene 4318)
The experiment in a line: BSK_BE3C_MMP9: BioMAP Diversity Plus: BE3C Assay for Matrix Metallopeptidase 9 (MMP9) Biomarker Activity (AID 2284283). The settings on record: primary human bronchial epithelial cells. As for the experimental part: BSK_BE3C is a cell-based, multiplexed-readout assay that uses bronchial epithelial cell, a human lung primary cell, with measurements taken at 24 hours after chemical dosing in a 96-well plate.BSK_BE3C_MMP9 is an assay component measured in the BSK_BE3C assay. It measures MMP-9 antibody related to regulation of gene expression using ELISA technology.Data from the assay component BSK_BE3C_MMP9 was analyzed at the endpoint, BSK_BE3C_MMP9, in the positive analysis fitting direction relative to DMSO as the negative control and baseline of activity. Using a type of binding reporter, gain or loss-of-signal activity can be used to understand protein changes. To generalize the intended target to other relatable targets, this assay endpoint is annotated to the 'protease' intended target family, where the subfamily is 'matrix metalloproteinase'.
The levels of cell surface (or secreted, indicated by the prefix "s") biomarker endpoints were measured by ELISA. Overt cytotoxicity to cells in confluent adherent cultures (all systems other than the BT system) was assessed by measuring total protein levels using sulforhodamine B (SRB) staining in parallel cultures at the time of biomarker measurements, indicated as SRB endpoints. For proliferation assays for adherent cell types, individual cell types are cultured at sub-confluence and relative cell numbers quantified by SRB staining at time points optimized for each system (48 h: 3C and CASM3C systems; 72 h: BT and HDF3CGF systems; 96 h: SAg system). SRB was performed by staining cells with 0.1% SRB after fixation with 10% TCA and reading wells at 560 nm.Viability and proliferation of PBMC (T cells) was quantified by Alamar Blue reduction for the SAg and BT systems. For PBMC viability (referred to as PBMC Cytotoxicity within the assay endpoint names), cells were plated (75,000/well in a 96-well plate) and then chemical samples added for 1 h before addition of activators, SEB and TSST-1 (20 ng/mL final concentration each). Cells were incubated for 90 h. Then, Alamar Blue (20 uL/well) (Invitrogen, Cat DAL1100) was added for 6 h, and the plates were read with a fluorescence microplate reader at 546/580 nm (excitation/emission). For PBMC proliferation, cells were plated and activated as above but incubated for only 16 h prior to addition of Alamar Blue. Plates were read after 6 h.
For the molecule `CC[Si](OC(C)=O)(OC(C)=O)OC(C)=O`, the half-maximal activity concentration (AC50) (in general, the concentration at which the activity in the assay is half-maximal) was 6.87 µM (active) and the outcome was inactive.

As to `OC[C@H]1O[C@H](O[C@]2(CCl)O[C@H](CCl)[C@@H](O)[C@@H]2O)[C@H](O)[C@@H](O)[C@H]1Cl`, the outcome was inactive.

Turning to `C=CCOC(=O)CCC1CCCCC1`, the result was inactive.

Consider `C[C@H]1C[C@@H]2[C@H]([C@@H](O)C[C@@]3(C)[C@H]2CC[C@]3(O)C(=O)CO)[C@@]2(C)C=CC(=O)C=C12`, for which the result was inactive.

Consider `Nc1cc([N+](=O)[O-])ccc1O`, for which the result was inactive.

`CC(=O)[C@H]1CC[C@H]2[C@@H]3CC=C4C[C@@H](O)CC[C@]4(C)[C@H]3CC[C@]12C`: the outcome was inactive.

For `CCC(=O)OCc1ccccc1`, the outcome was inactive.

For `COc1cc(C=O)ccc1OC(=O)C(C)C`, the outcome was inactive.

With `NCCNCCN`, the result was inactive.

For `Cc1cc(C2(c3cc(C)c(O)cc3C)OS(=O)(=O)c3ccccc32)c(C)cc1O`, the outcome was inactive.

As for `OC1OC[C@@H](O)[C@H](O)[C@H]1O` (stereo partly drawn), the outcome was inactive.

As to `CC(=O)OCCC(C)CC(C)(C)C` (stereo not drawn), the result was inactive.
